Methyltransferases – Primary Screen for Target Class Profiling of Small Molecule Inhibitors of Methyltransferases. purified enzyme, MTase-Glo SAH luminescence; stronger effect = lower value. calls only at 40 µM. hit rate 3.9% among 25,000. AID 1745853, 2022; call rule not given here
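Each enzyme was reacted with SAM and its substrate, with compounds tested once at 40 uM; SAH formed was read by MTase-Glo luminescence.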
Of the large screens only hits and unclear results are named; the others gave an inactive call; ! = not active in a repeat. Only a selection was taken, and hits are over-represented in it overall.

COc1ccc(NC(=O)c2nc3sccn3c2-c2ccncc2)cc1	none
Cc1ccc(N2C(=O)c3ccc(-c4ccco4)n3CC2(C)C(=O)NC2CCCC2)cc1 (centres undefined)	none
CCCn1c(=O)c2ccc(C(=O)NCC(C)C)cc2n2c(=O)n(Cc3cccc(F)c3)nc12	none
CCc1cccc(CC)c1NC(=O)c1nn(C)c2c1CCc1cnc(Nc3ccc(C(=O)NC4CCN(C)CC4)cc3OC(F)(F)F)nc1-2	none
CC1CCN(C(c2ccc(F)cc2)c2ccc(C(C)C(=O)O)cc2-c2ccc(C(F)(F)F)cc2)CC1 (centres undefined)	Methyltransferases active
Cc1cc2c(cc3n2CC(C)(C(=O)NC2CCCCCCC2)N(CCc2ccccc2)C3=O)o1 (centres undefined)	none
O=C(NC1Cc2ccccc2N(C[C@@H](O)CO)C1=O)c1cc2cc(Cl)sc2[nH]1 (some centres undefined)	none
CCOc1cccc(C2c3cccn3-c3sc4c(c3CN2C(=O)Nc2ccc(F)cc2)CCCC4)c1 (centres undefined)	none
O=C(/C=C/c1ccc(O)cc1)OC[C@H]1O[C@H](O[C@@]2(CO)O[C@@H](CO)[C@H](O)[C@H]2O)[C@H](O)[C@@H](O)[C@@H]1O	none
FC(F)(F)c1cc(-c2ncn(/C=C\c3nnco3)n2)cc(C(F)(F)F)c1	none
CCCCOC(=O)COc1ccc2c(-c3ccccc3)cc(=O)oc2c1	none
Cc1ccc(C(=O)N2CCCCCCNC(=O)[C@@H]3C[C@@H](c4nc(Cc5ccccc5)no4)C[C@@H]32)s1	none
OCCc1ccc(O[C@@H]2O[C@H](CO)[C@@H](O)[C@H](O)[C@H]2O)c(O)c1	none
CC(C)Cn1c(=O)c2ccc(C(=O)NC3CCCCC3)cc2n2c(=O)n(CC(=O)NC(C)C)nc12	none
Cc1ccc(NC(=O)CSc2nnc3n(Cc4ccc(F)cc4)c(=O)c4ccccc4n23)c(C)c1	none
CC(=O)Nc1cccc(-c2ccnc(-c3nnc(C)n3Cc3ccccc3)c2)c1	none
COc1ccc(OC)c2c1cc1n2CC(C)(C(=O)NC2CCCCC2)N(Cc2ccccn2)C1=O (centres undefined)	Methyltransferases active
CC(C)c1ccc(NS(=O)(=O)c2ccc3c(c2)n(C)c(=O)n3C)cc1	none
COC(=O)C1=C(C)NC(C)=C(C(=O)OC)C1c1cccc(NC(=O)NCCCN2CCC(c3cccc(OC)c3)CC2)c1	Methyltransferases active!
CCc1cccc(CC)c1-n1c(C=C(C)C)c(C(=O)N2CCNCC2)cc(-c2nc(-c3ccc(C(F)(F)F)cc3)cs2)c1=O	none
COc1cc(/C=C/C(=O)OCC2OC(OC3(CO)OC(CO)C(O)C3O)C(O)C(O)C2O)ccc1O (centres undefined)	Methyltransferases active
CCOc1ccc(CCNC(=O)c2cc3n(n2)CC(C)(C(=O)NC2CCCCC2)N(C)C3=O)cc1 (centres undefined)	none
COc1ccc(C(=O)Cn2nc3n(C)c(=O)c4ccc(C(=O)NC5CCCCC5)cc4n3c2=O)cc1	none
Cc1ccc(C)c(N2C(=O)CSc3c(c4ccccc4n3C)C2C(=O)NCCCOC(C)C)c1 (centres undefined)	none
CCNC(=O)[C@@H]1C[C@H](N)CN1C(=O)c1cnc(-c2cccnc2)nc1C	none
COc1cc(N2CCC(N3CCN(C)CC3)CC2)ccc1Nc1ncnc(Nc2ccccc2S(=O)(=O)C(C)C)n1	none
CCC(NS(=O)(=O)c1cc(-n2cccn2)ccc1OC)C1CC(O)C1 (centres undefined)	none
CC1(C(=O)NCc2ccccc2)Cn2c(nc3ccccc32)C(=O)N1C1CC1 (centres undefined)	none
COc1ccc(CNC(=O)O[C@H]2COCCN(c3nc4ccccc4o3)C2)cc1	none
COc1c(O)cc2c(c1O)[C@@H]1O[C@H](CO)[C@@H](O)[C@H](O)[C@H]1OC2=O	Methyltransferases active
